Measurements published in PubChem BioAssay (NCATS).
Inconclusive results are not listed. The source made the active and inactive calls. Unless noted, calls come from the whole dose curve; as a rule, active = well fitted curve in the direction sought with a large enough effect; inconclusive = small, poorly fitted or top-dose-only effect, or another doubt; inactive = no such curve, though single readings can be large; an effect the other way counts as inactive or inconclusive.

Experiments:
[1] = target: Ubiquitin carboxyl-terminal hydrolase 1 (Homo sapiens) (UniProt O94782); assay: Inhibitors of USP1/UAF1: Pilot qHTS (AID 504865); conditions: purified USP1/UAF1, Ub-rhodamine cleavage fluorescence; series mostly up to 114 µM;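 note: rhodamine fluorescence freed from ubiquitin-rhodamine substrate followed over time; top concentration of the series differs between compounds; nearly all actives have a fitted effect of over 35% in size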
Sequence of Ubiquitin carboxyl-terminal hydrolase 1 (Homo sapiens) (O94782 whole entry, looked up): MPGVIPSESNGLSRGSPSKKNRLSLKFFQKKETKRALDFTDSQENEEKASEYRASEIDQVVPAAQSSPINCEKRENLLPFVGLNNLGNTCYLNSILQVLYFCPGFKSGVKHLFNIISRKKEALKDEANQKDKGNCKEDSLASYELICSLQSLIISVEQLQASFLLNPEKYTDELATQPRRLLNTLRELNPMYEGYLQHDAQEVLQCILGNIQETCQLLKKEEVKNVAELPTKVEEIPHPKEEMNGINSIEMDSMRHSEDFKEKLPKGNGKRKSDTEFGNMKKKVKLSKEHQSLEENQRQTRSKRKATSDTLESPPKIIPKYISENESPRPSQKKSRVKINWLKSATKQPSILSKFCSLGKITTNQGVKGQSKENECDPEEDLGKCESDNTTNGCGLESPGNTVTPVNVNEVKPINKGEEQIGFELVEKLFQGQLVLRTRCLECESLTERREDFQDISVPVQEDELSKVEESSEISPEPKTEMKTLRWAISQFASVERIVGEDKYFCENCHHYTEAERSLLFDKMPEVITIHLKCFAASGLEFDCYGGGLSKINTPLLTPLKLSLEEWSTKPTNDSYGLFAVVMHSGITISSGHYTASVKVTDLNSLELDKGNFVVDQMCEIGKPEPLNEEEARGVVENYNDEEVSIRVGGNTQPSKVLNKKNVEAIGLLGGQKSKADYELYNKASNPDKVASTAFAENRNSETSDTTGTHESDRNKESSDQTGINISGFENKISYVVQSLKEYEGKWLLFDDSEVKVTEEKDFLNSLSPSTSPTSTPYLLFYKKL
In short: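 Deubiquitinase activity followed as kinetic rhodamine fluorescence release from 150 nM Ub-Rho. 1 nM USP1/UAF1 with compound, after 15 min room-temperature preincubation, in HEPES pH 7.8 buffer containing TCEP, EDTA, BSA and Tween-20.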

[2] = target: Luciferin 4-monooxygenase (Photinus pyralis) (UniProt P08659); assay: Biochemical firefly luciferase enzyme assay for NPC (AID 624030);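 note: purified P. pyralis luciferase at 10 nM with luciferin and ATP substrate; nearly all actives have a fitted effect of over 70% in size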; conditions: purified P. pyralis luciferase, luminescence, 5 min; series mostly up to 58.6 µM
Sequence of Luciferin 4-monooxygenase (Photinus pyralis) (P08659 whole entry, looked up): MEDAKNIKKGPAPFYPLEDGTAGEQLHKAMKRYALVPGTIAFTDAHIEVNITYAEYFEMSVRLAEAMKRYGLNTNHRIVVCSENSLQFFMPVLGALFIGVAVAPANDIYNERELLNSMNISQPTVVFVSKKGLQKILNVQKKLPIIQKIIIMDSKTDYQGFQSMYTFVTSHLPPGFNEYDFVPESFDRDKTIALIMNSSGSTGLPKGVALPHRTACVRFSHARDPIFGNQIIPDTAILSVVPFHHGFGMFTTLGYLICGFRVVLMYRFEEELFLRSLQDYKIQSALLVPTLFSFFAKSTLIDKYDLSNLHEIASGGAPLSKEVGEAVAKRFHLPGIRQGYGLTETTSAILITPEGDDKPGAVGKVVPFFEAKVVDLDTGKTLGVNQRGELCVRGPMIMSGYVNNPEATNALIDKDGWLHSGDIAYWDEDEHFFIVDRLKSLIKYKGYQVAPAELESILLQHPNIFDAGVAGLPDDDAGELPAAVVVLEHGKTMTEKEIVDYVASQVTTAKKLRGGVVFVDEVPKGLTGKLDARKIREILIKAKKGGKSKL
In short: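 Purified P. pyralis luciferase at 10 nM in 50 mM Tris Acetate (final), luminescence read within 5 minutes of enzyme addition to compounds. Activity normalised to PTC124 versus DMSO; concentration-response curves classed by r2, magnitude and activity.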

[3] = S16 Schwann cell viability assay (CellTiter-Glo assay) (AID 624031); conditions: S16 rat Schwann cells viability, 24 h; series mostly up to 57.5 µM;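 note: native untransfected S16 rat Schwann cells; cellular ATP luminescence as a viability measure; nearly all actives have a fitted effect of over 70% in size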
In short: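 Cells were seeded at 500-750 per well in phenol red-free DMEM with 10% FBS and left overnight. Compounds or DMSO were pinned in, incubation ran 24 h at 37 °C/5% CO2, then CellTiter-Glo reagent was added and luminescence measured.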

[4] = S16 Schwann cell PMP22 intronic element firefly luciferase assay (AID 624032); conditions: S16 rat Schwann cells, PMP22 element FLuc, 24 h; series mostly up to 57.5 µM; note: nearly all actives have a fitted effect of over 30% in size
In short: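 Rat S16 Schwann cells stably carrying firefly luciferase driven by a PMP22 intronic element, in 10% FBS, treated 24 h at 37 C. ONE-Glo luminescence normalized to PTC124 control and DMSO (0%); curves classed by r2, magnitude and activity.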

[5] = S16 Schwann cell PMP22 intronic element beta-lactamase assay (AID 624044; calls by dose curve; note: nearly all actives have a fitted effect of over 15% in size); conditions: S16 rat Schwann cells, PMP22 element beta-lactamase FRET, 24 h; series mostly up to 38.3 µM
In short: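 Rat S16 Schwann cells with beta-Lac driven by a PMP22 intronic element, compound-treated 24 h at 37 °C. LiveBLAzer FRET B/G read: 460 nm normalized to potassium clavulanate vs DMSO; 535 nm FRET as viability; concentration-effect curves classified.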

3D7 = assay: qHTS profiling for inhibitors of Plasmodium falciparum proliferation (AID 504749); note: nearly all actives have a fitted effect of over 60% in size; conditions: P. falciparum in erythrocytes, SYBR Green DNA, 72 h; series mostly up to 28.7 µM
In short: (§1)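 Readout was DNA-dye fluorescence from lysed cultures, ex 485/em 535 nm. Parasitized red cells had grown 72 h with compound; data scaled between 0.29 uM artemisinin and DMSO wells and corrected using vehicle-only plates.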

AA1029 = assay: as above; conditions: P. falciparum in erythrocytes, SYBR Green DNA, 72 h; series mostly up to 28.7 µM
In short: as §1

CP215 = assay: as above; conditions: P. falciparum in erythrocytes, SYBR Green DNA, 72 h; series mostly up to 28.7 µM
In short: as §1

CP260 = assay: as above; conditions: P. falciparum in erythrocytes, SYBR Green DNA, 72 h; series mostly up to 28.7 µM
In short: as §1

CP286 = assay: as above; conditions: P. falciparum in erythrocytes, SYBR Green DNA, 72 h; series mostly up to 28.7 µM
In short: as §1

CP291 = assay: as above; conditions: P. falciparum in erythrocytes, SYBR Green DNA, 72 h; series mostly up to 28.7 µM
In short: as §1

CP297 = assay: as above; conditions: P. falciparum in erythrocytes, SYBR Green DNA, 72 h; series mostly up to 28.7 µM
In short: as §1

CP315 = assay: as above; conditions: P. falciparum in erythrocytes, SYBR Green DNA, 72 h; series mostly up to 28.7 µM
In short: as §1

CP335 = assay: as above; conditions: P. falciparum in erythrocytes, SYBR Green DNA, 72 h; series mostly up to 28.7 µM
In short: as §1

DIV14 = assay: as above; conditions: P. falciparum in erythrocytes, SYBR Green DNA, 72 h; series mostly up to 28.7 µM
In short: as §1

Dd2 = assay: as above; conditions: P. falciparum in erythrocytes, SYBR Green DNA, 72 h; series mostly up to 28.7 µM
In short: as §1

GB4 = assay: as above; conditions: P. falciparum in erythrocytes, SYBR Green DNA, 72 h; series mostly up to 28.7 µM
In short: as §1

JCK = assay: as above; conditions: P. falciparum in erythrocytes, SYBR Green DNA, 72 h; series mostly up to 28.7 µM
In short: as §1

TAB165 = assay: as above; conditions: P. falciparum in erythrocytes, SYBR Green DNA, 72 h; series mostly up to 28.7 µM
In short: as §1

ICS = assay: as above; conditions: P. falciparum in erythrocytes, SYBR Green DNA, 72 h; series mostly up to 28.7 µM
In short: as §1

Measured: Potency

CC1(C)[C@@H]2CC[C@]1(C)[C@@H](OC(=O)CSC#N)C2
not listed: ICS
inactive: all other assays above

COc1cccc2c1C(=O)c1c(O)c3c(c(O)c1C2=O)C[C@](O)(C(=O)CO)C[C@@H]3O[C@H]1C[C@H](N)[C@@H](O)[C@H](C)O1
not listed: [3] | GB4
inactive: all other assays above
